# Laboratory results as given in PubChem BioAssay (NCATS).
# Several values for one entry are separate records, joined by “and”; a condition that tells them apart may be missing. Equal entries are not always repeated. Inconclusive results are not listed. Activity calls are given as the source filed them. Calls come from the whole dose curve; as a rule, active = well fitted activation curve with a large enough effect; inconclusive = small, poorly fitted or top-dose-only effect; inactive = flat fitted curve, though single readings scatter.
# System: not listed separately
# Assay: qHTS assay for environmental chemicals that activate the Aryl hydrocarbon Receptor (AhR) signaling pathway (AID 651777); note: % of control where 0% means no effect; nearly all actives have a fitted effect of over 15% in size
# Settings: 1A2-DRE human hepatoma cells, luciferase, 24 h; active compounds read high
# Procedure, shortened: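 Following a 24 hr incubation with test chemicals at 37 C and 5% CO2, 1A2-DRE human hepatoma cells received One-Glo reagent; after 30 min at room temperature, luciferase output reflected CYP1A2 induction via AhR.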
row,Compound,activation
1,O=C(O)CC(O)(CC(=O)O)C(=O)O,0.406% (inactive) and -1.76% (inactive) and 1.69% (inactive)
2,O=S(=O)(c1ccccc1)N(CC(F)(F)F)c1ccc(C(O)(C(F)(F)F)C(F)(F)F)cc1,5.58% (inactive)
3,CN(C)Cc1ccccc1,-1.16% (inactive)
4,C=Cc1ccccc1,0.041% (inactive) and 1.82% (inactive)
5,CC(=O)S[C@@H]1CC2=CC(=O)CC[C@]2(C)[C@H]2CC[C@@]3(C)[C@@H](CC[C@@]34CCC(=O)O4)[C@H]12,-3.59% (inactive)
6,COC(C)=O,0.269% (inactive)

# Target: Peroxisome proliferator-activated receptor alpha (Homo sapiens) (UniProt Q07869)
# Sequence (Q07869 whole entry, looked up): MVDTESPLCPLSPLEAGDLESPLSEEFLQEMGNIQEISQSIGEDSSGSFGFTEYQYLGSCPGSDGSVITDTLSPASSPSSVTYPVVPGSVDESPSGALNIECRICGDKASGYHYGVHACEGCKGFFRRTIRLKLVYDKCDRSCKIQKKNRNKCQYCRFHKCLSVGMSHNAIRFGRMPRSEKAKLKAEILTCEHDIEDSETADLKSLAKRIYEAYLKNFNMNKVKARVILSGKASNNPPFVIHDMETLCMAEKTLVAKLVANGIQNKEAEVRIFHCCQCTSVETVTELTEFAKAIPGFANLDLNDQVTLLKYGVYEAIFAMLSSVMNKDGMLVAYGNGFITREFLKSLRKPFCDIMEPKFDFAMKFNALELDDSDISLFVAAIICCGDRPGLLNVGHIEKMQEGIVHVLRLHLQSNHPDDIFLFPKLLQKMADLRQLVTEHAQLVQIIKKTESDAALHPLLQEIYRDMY
# Assay: qHTS assay for small molecule agonists of the peroxisome proliferator-activated receptor alpha (PPARalpha) signaling pathway (AID 651778); note: potency is the fitted concentration of half-maximal effect; for max response: % of control where 0% means no effect
# Settings: PathHunter PPARalpha complementation, chemiluminescence, 6 h; max response: active compounds read high
# Procedure, shortened: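 Chemiluminescence from complemented enzyme reported PPARalpha activation in cells after 6 hr of compound treatment at 37 C. The detection reagent was incubated for 60 min at room temperature, and compounds were scored as agonists.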
Compound,max response,Potency
O=C(O)CC(O)(CC(=O)O)C(=O)O,-3.03% (inactive) and 0.0721% (inactive) and -1.17% (inactive),
CCCCCCCCCC(=O)O,5.25% (inactive) and -0.468% (inactive),
O=S(=O)(c1ccccc1)N(CC(F)(F)F)c1ccc(C(O)(C(F)(F)F)C(F)(F)F)cc1,-0.426% (inactive),
CN(C)Cc1ccccc1,-9.3% (inactive),
C=Cc1ccccc1,-2.11% (inactive) and 2.32% (inactive),
CC(=O)S[C@@H]1CC2=CC(=O)CC[C@]2(C)[C@H]2CC[C@@]3(C)[C@@H](CC[C@@]34CCC(=O)O4)[C@H]12,-2.36% (inactive),
CCCCCCCC/C=C\CCCCCCCC(=O)OC[C@@H](O)[C@H]1OC[C@H](O)[C@H]1O,,39.8 µM (active)
COC(C)=O,6.49% (inactive),
